Reference: PubChem BioAssay (NCI)
Compounds without any hit were thinned out: in the full panel of roughly 83,000, 20% have a hit.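 For each line, cells grew in 96-well plates with the test compound present at a single concentration for 48 hours.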 The source made the active and inactive calls. How the source made its calls: active means growth percent below 10; inactive means the rest.

Legend:
Test in all cases: NCI-60 one-dose screen, 48 h (100 = growth as untreated, 0 = no growth, -100 = all killed)
Settings in all cases: 10 µM unless noted
DU-145 prostate = system: DU-145 prostate
K-562 leukemia = system: K-562 leukemia
MALME-3M melanoma = system: MALME-3M melanoma
MDA-MB-231 breast = system: MDA-MB-231 breast
RXF 393 renal = system: RXF 393 renal
SF-268 CNS = system: SF-268 CNS
SF-295 CNS = system: SF-295 CNS
SF-539 CNS = system: SF-539 CNS
UACC-257 melanoma = system: UACC-257 melanoma
M14 melanoma = system: M14 melanoma

Measured: growth

COc1cc2c(c(OC)c1OC)C(=O)CC(c1cccc(C(=O)Nc3ccc(Br)cc3)c1)O2 (stereo not given)
active: K-562 leukemia 6.2%
inactive: DU-145 prostate 73% | MALME-3M melanoma 70% | MDA-MB-231 breast 50.8% | RXF 393 renal 66.5% | SF-268 CNS 64.2% | SF-295 CNS 63.6% | SF-539 CNS 82.8% | UACC-257 melanoma 74.7% | M14 melanoma 57.7%

Cc1ccc(C2=Nc3c(N)nc(N)nc3NC(c3cccc(Nc4ccnc5cc(C(F)(F)F)ccc45)c3)C2)cc1 (stereo not given)
inactive: DU-145 prostate 46.6% | MALME-3M melanoma 39.1% | MDA-MB-231 breast 34.8% | RXF 393 renal 23.6% | SF-268 CNS 29.7% | SF-295 CNS 15.8% | SF-539 CNS 40.3% | UACC-257 melanoma 62.3% | M14 melanoma 11.1%
active: K-562 leukemia 8.46%

Nc1ncc(-c2ccc3ncnc(N4CCc5cc(F)c(Cl)cc54)c3c2)cn1
inactive: DU-145 prostate 33.4% | K-562 leukemia 61.4% | MALME-3M melanoma 53.6% | MDA-MB-231 breast 30% | SF-268 CNS 39.8% | SF-295 CNS 56.2% | SF-539 CNS 48.5% | UACC-257 melanoma 67.6% | M14 melanoma 61.1%
active: RXF 393 renal 1.88%

COc1cc2nc3cc([N+](=O)[O-])ccc3c(NCCCNCCO)c2cc1OC
active: DU-145 prostate -31.2% | K-562 leukemia -19% | MALME-3M melanoma -82.6% | MDA-MB-231 breast -54.5% | RXF 393 renal -58.8% | SF-268 CNS -46.8% | SF-295 CNS -20.7% | SF-539 CNS -36.2% | UACC-257 melanoma -53.4% | M14 melanoma -66.5%

CN1CCN(Cc2ccc(NC(=O)c3cncc(C#Cc4cnc(N)c5ncccc45)c3)cc2Cl)CC1
active: K-562 leukemia -28.9%
inactive: DU-145 prostate 77.1% | MALME-3M melanoma 54.2% | MDA-MB-231 breast 16.2% | RXF 393 renal 21.8% | SF-268 CNS 98.7% | SF-295 CNS 101% | SF-539 CNS 83.1% | UACC-257 melanoma 89.7% | M14 melanoma 84.4%

CCOC(=O)c1c(Nc2nc3ccccc3s2)sc2c1CCC(=O)C2
inactive: DU-145 prostate 84.8% | K-562 leukemia 10.2% | MALME-3M melanoma 93.9% | MDA-MB-231 breast 79.4% | RXF 393 renal 83.6% | SF-268 CNS 71% | SF-295 CNS 86.3% | SF-539 CNS 46.8% | UACC-257 melanoma 92.7% | M14 melanoma 58.6%

Clc1nc(N2CCC[N+]3(CC2)CC[N+]2(CCCNCC2)CC3)nc(N2CCC[N+]3(CC2)CC[N+]2(CCCNCC2)CC3)n1 (stereo not given)
active: MALME-3M melanoma 3.84%
inactive: DU-145 prostate 91% | K-562 leukemia 104% | MDA-MB-231 breast 86.5% | RXF 393 renal 100% | SF-268 CNS 76.8% | SF-295 CNS 104% | SF-539 CNS 87.5% | UACC-257 melanoma 81.3% | M14 melanoma 103%

Cc1c(C)c2c(c(C)c1OC(=O)CCC(=O)[O-])CCC(C)(CCCCCCCCCCC[P+](c1ccccc1)(c1ccccc1)c1ccccc1)O2 (stereo not given)
active: DU-145 prostate -54.1% | K-562 leukemia 6.14% | MALME-3M melanoma -83.6% | MDA-MB-231 breast -34.2% | RXF 393 renal -78.3% | SF-268 CNS -61.3% | SF-295 CNS -87.4% | SF-539 CNS -69.1% | UACC-257 melanoma -54.2% | M14 melanoma -60.3%

CCOC(=O)c1cnc2sc(-c3ccc(OC)cc3)nc2c1Cl
inactive: DU-145 prostate 96.3% | K-562 leukemia 107% | MALME-3M melanoma 76.3% | MDA-MB-231 breast 101% | RXF 393 renal 101% | SF-268 CNS 103% | SF-295 CNS 105% | SF-539 CNS 104% | UACC-257 melanoma 101% | M14 melanoma 79.1%

c1ccc2cc(Cn3cc[n+](Cc4ccc5ccccc5c4)c3)ccc2c1
inactive: DU-145 prostate 53.2% | K-562 leukemia 22.5% | MALME-3M melanoma 13.8% | MDA-MB-231 breast 18.7% | RXF 393 renal 35.1% | SF-268 CNS 32.1% | SF-295 CNS 70.3% | SF-539 CNS 50.2% | M14 melanoma 16.1%
active: UACC-257 melanoma -9.54%

CCCCCCCCCCCCCC[n+]1ccc2c(C)c3c(c(C)c2c1)c1cc(O)ccc1n3CC
active: DU-145 prostate -93.4% | K-562 leukemia -55.7% | MALME-3M melanoma -84.7% | MDA-MB-231 breast -74.6% | RXF 393 renal -63.3% | SF-268 CNS -82.7% | SF-295 CNS -54.3% | SF-539 CNS -83.9% | UACC-257 melanoma -69.3% | M14 melanoma -86.7%

CCOC(=O)c1cc(C(=O)c2cc(OC)cc(OC)c2)n2ncccc12
inactive: DU-145 prostate 37.4% | K-562 leukemia 17.8% | MALME-3M melanoma 47.1% | MDA-MB-231 breast 54.5% | RXF 393 renal 35.9% | SF-268 CNS 44.3% | SF-295 CNS 28.2% | SF-539 CNS 20% | UACC-257 melanoma 37.6%
active: M14 melanoma -15.7%

COc1cc2cc(Oc3ccc(NC(=O)Nc4ccc(Cl)c(Cl)c4)cc3)c(C)nc2cc1OCCN1CCCCC1
inactive: DU-145 prostate 97% | MALME-3M melanoma 13.9% | MDA-MB-231 breast 91.4% | RXF 393 renal 73.7% | SF-268 CNS 92% | SF-295 CNS 99.1% | SF-539 CNS 86.8% | UACC-257 melanoma 93.6%
active: K-562 leukemia -35.7% | M14 melanoma -33.4%

COc1cccc2cc(N(C)c3nc(C)nc4c3CCC4)ccc12
active: DU-145 prostate 5.3% | SF-539 CNS -0.597% | M14 melanoma 6.91%
inactive: K-562 leukemia 10.4% | MALME-3M melanoma 57.4% | MDA-MB-231 breast 24.8% | RXF 393 renal 44% | SF-268 CNS 25.9% | SF-295 CNS 15.3% | UACC-257 melanoma 59.1%

C=C1CC[C@@H]2[C@](C)(COC(C)=O)[C@H](OC(C)=O)CC[C@@]2(C)[C@@H]1CC(Nc1ccc(S(=O)(=O)Nc2nccc(C)n2)cc1)C1=CCOC1=O (stereo not given in full)
active: K-562 leukemia 3.62% | MALME-3M melanoma -0.704% | RXF 393 renal -38.3% | SF-539 CNS -62.7%
inactive: DU-145 prostate 38.5% | MDA-MB-231 breast 13.3% | SF-268 CNS 43.2% | SF-295 CNS 78.6% | UACC-257 melanoma 48.5% | M14 melanoma 11.2%

N#Cc1c(-c2ccc(F)cc2)cc(-c2cccc(Cl)c2)[nH]c1=O
inactive: DU-145 prostate 73.9% | K-562 leukemia 56.2% | MALME-3M melanoma 70.1% | MDA-MB-231 breast 60.7% | RXF 393 renal 51.7% | SF-268 CNS 41.9% | SF-295 CNS 71.4% | UACC-257 melanoma 93.8% | M14 melanoma 82.3%
active: SF-539 CNS 9.45%

C#CCOc1cccc(-c2ncnc3cc(NC(=O)CCl)ccc23)c1
inactive: DU-145 prostate 13.9% | SF-295 CNS 34.4% | UACC-257 melanoma 42.8%
active: K-562 leukemia 2.03% | MALME-3M melanoma -78.8% | MDA-MB-231 breast -36.4% | RXF 393 renal -87.9% | SF-268 CNS -42.2% | SF-539 CNS -43.9% | M14 melanoma -52.3%

CS(=O)(=O)c1ccc(/C(=N/NC(N)=S)c2ccc(F)cc2)cc1
inactive: DU-145 prostate 108% | K-562 leukemia 85.1% | MALME-3M melanoma 104% | MDA-MB-231 breast 107% | RXF 393 renal 85.1% | SF-268 CNS 98.8% | SF-295 CNS 106% | SF-539 CNS 102% | UACC-257 melanoma 102% | M14 melanoma 104%

CN1CCN(Cc2ccc(NC(=O)c3cncc(C#Cc4c(N)ncc5cc(F)ccc45)c3)cc2C(F)(F)F)CC1
inactive: SF-268 CNS 38.6% | SF-295 CNS 59.5% | UACC-257 melanoma 41.5%
active: DU-145 prostate -88% | K-562 leukemia -50% | MALME-3M melanoma -75.3% | MDA-MB-231 breast -90.4% | RXF 393 renal -59.9% | SF-539 CNS 9.53% | M14 melanoma -75.8%

CCC(C)C(N)C(=O)NC(CC(C)C)C(=O)N1CCCC1C(=O)NC(Cc1c[nH]c2ccccc12)C(=O)NC(CCCCN)C(=O)NC(Cc1c[nH]c2ccccc12)C(=O)N1CCCC1C(=O)NC(Cc1c[nH]c2ccccc12)C(=O)NC(Cc1c[nH]c2ccccc12)C(=O)N1CCCC1C(=O)NC(Cc1c[nH]c2ccccc12)C(=O)NC(CCCNC(=N)N)C(=O)NC(CCCNC(=N)N)C(N)=O (stereo not given)
inactive: DU-145 prostate 98.4% | K-562 leukemia 104% | MALME-3M melanoma 122% | MDA-MB-231 breast 116% | RXF 393 renal 110% | SF-268 CNS 116% | SF-295 CNS 144% | SF-539 CNS 110% | UACC-257 melanoma 97.8% | M14 melanoma 108%

Cc1nc2c(c(-c3ccccc3)n1)Cc1c(ccc3ccccc13)O2
inactive: DU-145 prostate 115% | K-562 leukemia 132% | MALME-3M melanoma 126% | MDA-MB-231 breast 83% | RXF 393 renal 105% | SF-268 CNS 94.8% | SF-295 CNS 112% | SF-539 CNS 96.7% | UACC-257 melanoma 113% | M14 melanoma 104%

CCCCCCCCCCCCCCCCCCOc1ccccc1CC(=O)OCC[N+]1(C)CCCCC1
active: RXF 393 renal -3.91%
inactive: DU-145 prostate 71.6% | K-562 leukemia 22.6% | MALME-3M melanoma 45.3% | MDA-MB-231 breast 10.3% | SF-268 CNS 43.5% | SF-295 CNS 73.6% | SF-539 CNS 68.6% | UACC-257 melanoma 80.6% | M14 melanoma 34.7%

CCCN1C(=O)N(CCC)C2C1NC(=S)N2/N=C/C=C/c1ccccc1OC (stereo not given)
active: RXF 393 renal -29.8% | SF-539 CNS -30.6% | M14 melanoma -0.388%
inactive: DU-145 prostate 14.2% | K-562 leukemia 12.6% | MALME-3M melanoma 40.4% | MDA-MB-231 breast 23.9% | SF-268 CNS 62.9% | SF-295 CNS 10.9% | UACC-257 melanoma 60.5%
